# According to PubChem BioAssay (NCI):
# About 79,000 compounds went through this panel and 15% of them were active in at least one assay; those are over-represented in the sample as a whole. Unmarked numbers belong to inactive results. Activity calls are given as the source filed them. No stated cut-off is given here; in the data, active means growth inhibition above about 70%; inactive means the rest.
# Experiments:
# [1] = NCI Yeast Anticancer Drug Screen. Data for the rad52 strain (AID 147);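 further: 0% = growth of vehicle-treated control cultures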; conditions: S. cerevisiae rad52 mutant growth inhibition, hits give high values
# Method in brief: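 Yeast strain carrying a DNA damage repair alteration was exposed to test compounds. Growth inhibition was measured relative to vehicle-treated controls.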
# [2] = NCI Yeast Anticancer Drug Screen. Data for the wt1 strain (AID 149);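 further: 0% = growth of vehicle-treated wt1 cultures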; conditions: S. cerevisiae wt1 strain (SPY 50644) growth inhibition, hits give high values
# Method in brief: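 Using yeast strain wt1, compound-induced growth inhibition was determined against vehicle-treated cultures.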
# [3] = NCI Yeast Anticancer Drug Screen. Data for the rad50EPP+ strain (AID 151);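 further: 0% = growth of vehicle-treated control cultures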; conditions: S. cerevisiae rad50 mutant strain, hits give high values
# Method in brief: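 Yeast strain carrying rad50 alteration (rad50EPP+) exposed to compounds; growth inhibition measured relative to vehicle-treated controls.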
# [4] = NCI Yeast Anticancer Drug Screen. Data for the rad50 strain (AID 155);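 further: 0% = growth of vehicle-only cultures of the same strain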; conditions: S. cerevisiae rad50 strain growth inhibition, hits give high values
# Method in brief: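 Relative growth inhibition (compound vs vehicle) was measured in yeast with a defined repair-gene alteration.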
# [5] = NCI Yeast Anticancer Drug Screen. Data for the mec2-1 strain (AID 157); conditions: S. cerevisiae mec2-1 strain, hits give high values
# Method in brief: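 mec2-1 yeast strain, carrying an alteration in DNA damage repair or cell cycle control, was exposed to compounds; growth inhibition was measured relative to vehicle-treated controls.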
# [6] = NCI Yeast Anticancer Drug Screen. Data for the rad14 strain (AID 159);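 further: 0% = growth of vehicle-treated control cultures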; conditions: S. cerevisiae rad14 strain growth inhibition, hits give high values
# Method in brief: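 Screen for anticancer potential: a yeast strain altered in DNA damage repair is grown with compound, and reduced growth is quantified against vehicle controls.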
# [7] = NCI Yeast Anticancer Drug Screen. Data for the sgs1 mgt1 strain (AID 161);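 further: 0% = growth of cultures given vehicle only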; conditions: S. cerevisiae sgs1 mgt1 strain, hits give high values
# Method in brief: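 Growth of a repair-deficient yeast mutant was monitored after compound treatment and expressed as inhibition relative to vehicle-treated cultures.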
# [8] = NCI Yeast Anticancer Drug Screen. Data for the CLN2oe strain (AID 163);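 further: 0% = growth of vehicle-only control cultures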; conditions: S. cerevisiae CLN2oe strain, hits give high values
# Method in brief: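 Yeast cells carrying a defined cell-cycle control alteration were exposed to test compounds. Growth inhibition was scored against vehicle-treated control cultures.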
# [9] = NCI Yeast Anticancer Drug Screen. Data for the cln2 rad14 strain (AID 165);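 further: 0% = growth equal to vehicle treated cultures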; conditions: S. cerevisiae cln2 rad14 strain, hits give high values
# Method in brief: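 Yeast carrying cln2 and rad14 alterations (cell cycle control and DNA damage repair) were exposed to compounds. Growth inhibition was measured against vehicle-treated controls.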
# [10] = NCI Yeast Anticancer Drug Screen. Data for the bub3 strain (AID 167); conditions: S. cerevisiae bub3 mutant strain, hits give high values
# Method in brief: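 Screening used yeast with an engineered genetic alteration affecting cell cycle control. Compound-exposed cultures were compared with vehicle cultures, and reduced growth was taken as inhibition.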
# [11] = NCI Yeast Anticancer Drug Screen. Data for the wt2 strain (AID 169);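 further: 0% = growth of vehicle-treated yeast cultures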; conditions: S. cerevisiae wt2 strain growth inhibition, hits give high values
# Method in brief: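 Yeast cells were exposed to test compounds, and growth inhibition was measured relative to vehicle-treated controls.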
# [12] = NCI Yeast Anticancer Drug Screen. Data for the mlh1 strain (AID 171);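 further: 0% = growth of vehicle-treated control cultures of the same strain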; conditions: S. cerevisiae mlh1 strain growth inhibition, hits give high values
# Method in brief: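 Yeast carrying a defined genetic alteration in DNA damage repair or cell cycle control were exposed to test compounds. Growth inhibition was measured relative to vehicle-treated controls.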
# [13] = NCI Yeast Anticancer Drug Screen. Data for the sgs1 strain (AID 173);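 further: 0% = growth of vehicle-only control cultures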; conditions: S. cerevisiae sgs1 mutant, hits give high values
# Method in brief: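 Yeast mutant strains carrying defined defects in DNA damage repair or cell cycle control were exposed to test compounds. Growth inhibition was scored against vehicle-treated controls.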
# [14] = NCI Yeast Anticancer Drug Screen. Data for the mlh1 rad18 strain (AID 175); conditions: S. cerevisiae mlh1 rad18 strain growth inhibition, hits give high values
# Method in brief: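 Growth inhibition of the yeast strain was measured after compound exposure and expressed relative to vehicle-treated controls. The strain carries defined defects in DNA damage repair.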
# [15] = NCI Yeast Anticancer Drug Screen. Data for the rad18 strain (AID 177); conditions: S. cerevisiae rad18 mutant growth inhibition, hits give high values
# Method in brief: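 Yeast carrying a defined DNA damage repair alteration were exposed to compounds. Growth inhibition was expressed relative to vehicle-treated controls.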
# [16] = at 5.0 µM (retest, dose inferred, filed as 0.5)
# [17] = at 50.0 µM (retest, dose inferred, filed as 5.0)
compound,measurement,setting,value
O=P(Oc1ccc(Cl)cc1)(Oc1ccc(Cl)cc1)N1CC1,growth inhibition,[1]; at 1.2 µM,-1%
same,growth inhibition,[1]; at 3.7 µM,1%
same,growth inhibition,[1]; at 11.0 µM,0%
same,growth inhibition,[1]; at 33.0 µM,8%
same,growth inhibition,[1]; at 100.0 µM,53%
same,growth inhibition,[2]; at 1.2 µM,-2%
same,growth inhibition,[2]; at 3.7 µM,-6%
same,growth inhibition,[2]; at 11.0 µM,-4%
same,growth inhibition,[2]; at 33.0 µM,-2%
same,growth inhibition,[2]; at 100.0 µM,2%
same,growth inhibition,[3]; at 1.2 µM,-3%
same,growth inhibition,[3]; at 3.7 µM,-1%
same,growth inhibition,[3]; at 11.0 µM,4%
same,growth inhibition,[3]; at 33.0 µM,6%
same,growth inhibition,[3]; at 100.0 µM,-4%
same,growth inhibition,[4]; at 1.2 µM,2%
same,growth inhibition,[4]; at 3.7 µM,1%
same,growth inhibition,[4]; [16],-9%
same,growth inhibition,[4]; at 11.0 µM,2%
same,growth inhibition,[4]; at 33.0 µM,8%
same,growth inhibition,[4]; [17],43%
same,growth inhibition,[4]; at 50.0 µM,4.75%
same,growth inhibition,[4]; at 100.0 µM,79% (active)
same,growth inhibition,[5]; at 1.2 µM,-3%
same,growth inhibition,[5]; at 3.7 µM,-1%
same,growth inhibition,[5]; [16],4%
same,growth inhibition,[5]; at 11.0 µM,-2%
same,growth inhibition,[5]; at 33.0 µM,-1%
same,growth inhibition,[5]; [17],6%
same,growth inhibition,[5]; at 50.0 µM,14.3%
same,growth inhibition,[5]; at 100.0 µM,28%
same,growth inhibition,[6]; at 1.2 µM,0%
same,growth inhibition,[6]; at 3.7 µM,1%
same,growth inhibition,[6]; at 11.0 µM,5%
same,growth inhibition,[6]; at 33.0 µM,19%
same,growth inhibition,[6]; at 100.0 µM,90% (active)
same,growth inhibition,[7]; [16],-10%
same,growth inhibition,[7]; [17],35%
same,growth inhibition,[7]; at 50.0 µM,18.9%
same,growth inhibition,[8]; at 1.2 µM,-4%
same,growth inhibition,[8]; at 3.7 µM,-5%
same,growth inhibition,[8]; at 11.0 µM,6%
same,growth inhibition,[8]; at 33.0 µM,14%
same,growth inhibition,[8]; at 100.0 µM,48%
same,growth inhibition,[9]; [16],-17%
same,growth inhibition,[9]; [17],48%
same,growth inhibition,[9]; at 50.0 µM,9.3%
same,growth inhibition,[10]; at 1.2 µM,-4%
same,growth inhibition,[10]; at 3.7 µM,-2%
same,growth inhibition,[10]; [16],-23%
same,growth inhibition,[10]; at 11.0 µM,-5%
same,growth inhibition,[10]; at 33.0 µM,2%
same,growth inhibition,[10]; [17],27%
same,growth inhibition,[10]; at 50.0 µM,34.4%
same,growth inhibition,[10]; at 100.0 µM,32%
same,growth inhibition,[11]; at 1.2 µM,-11%
same,growth inhibition,[11]; at 3.7 µM,-13%
same,growth inhibition,[11]; at 11.0 µM,-14%
same,growth inhibition,[11]; at 33.0 µM,-8%
same,growth inhibition,[11]; at 100.0 µM,46%
same,growth inhibition,[12]; at 1.2 µM,-3%
same,growth inhibition,[12]; at 3.7 µM,-3%
same,growth inhibition,[12]; at 11.0 µM,-4%
same,growth inhibition,[12]; at 33.0 µM,2%
same,growth inhibition,[12]; at 100.0 µM,59%
same,growth inhibition,[13]; at 1.2 µM,-1%
same,growth inhibition,[13]; at 3.7 µM,-23%
same,growth inhibition,[13]; at 11.0 µM,2%
same,growth inhibition,[13]; at 33.0 µM,13%
same,growth inhibition,[13]; at 100.0 µM,92% (active)
same,growth inhibition,[14]; [16],-8%
same,growth inhibition,[14]; [17],83% (active)
same,growth inhibition,[14]; at 50.0 µM,32.1%
same,growth inhibition,[15]; at 1.2 µM,-5%
same,growth inhibition,[15]; at 3.7 µM,-1%
same,growth inhibition,[15]; at 11.0 µM,0%
same,growth inhibition,[15]; at 33.0 µM,3%
same,growth inhibition,[15]; at 100.0 µM,47%
